Calls of active or inactive are those of the source. The calls were made as follows: active = hit-call score of the fitted dose curve at least 0.9, where 1 is the maximum; inactive = score below 0.9.

Outcome and AC50 data for 30 compounds are collected here from PubChem BioAssay (EPA / NIEHS).

Read-out in one experiment: Cytochrome P450 7A1 (Homo sapiens) (UniProt P22680)
Kind of experiment: LTEA_HepaRG_CYP7A1: Life Technologies and Expression Analysis (LTEA) Assay for Cytochrome P450 7A1 (CYP7A1) using HepaRG (AID 2283496). Particulars: mRNA level, 48 h; actives raise or lower the signal. An outline of the steps: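 Gene expression endpoint in human HepaRG liver cells treated for 48 h with test chemicals (up to 100 uM, 0.5% DMSO). Values come from bidirectional concentration-response fitting versus DMSO.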
As to `CC(C)OC(=O)C(C)(C)Oc1ccc(C(=O)c2ccc(Cl)cc2)cc1`, the call was inactive.

Take `CCCC[C@H]1CN(CC2CCOCC2)C(=O)OC12CCN(C1(C)CCN(C(=O)c3c(C)ncnc3C)CC1)CC2`: the call was inactive.

Consider `CCCCCCCCCCCCCCOS(=O)(=O)O`, for which the AC50 (in general, the concentration giving half of the maximal activity seen) was 23.7 µM (active).

With `OCC(CO)n1cnc(-c2ccc(F)cc2)c1-c1ccnc(Oc2ccccc2)n1`, the compound was classed as inactive.

In the case of `CC(C)(O)c1ccc(CNC(=O)c2cccnc2Oc2ccc(F)cc2)cc1`, the call was inactive.

For the compound `Cc1cc(SC2=C(O)C[C@@](CCc3ccc(N)cc3)(C(C)C)OC2=O)c(C(C)(C)C)cc1CO`, the AC50 is 16.1 µM (active).

As for `N[C@@H](Cc1c[nH]c2ccccc12)C(=O)O`, the compound was classed as inactive.

For `CC(C)c1cccc(C(C)C)c1`, the result was inactive.

Consider `CC(=O)S[C@H](C(=O)N[C@H]1Cc2ccccc2[C@H]2CCC[C@@H](C(=O)O)N2C1=O)C(C)C`, for which the call was inactive.

Consider `COc1ccc(C(=O)Nc2nc3ccccc3c(NCc3ccccc3)c2C#N)cc1`, for which the AC50 is 17.8 µM (active).

On to `O=C(Oc1ccccc1)c1cccc(C(=O)Oc2ccccc2)c1`, for which the outcome was inactive.

Take `CN(C)C(=O)NC1(c2ccccc2)CCN(CC[C@@]2(c3ccc(F)c(F)c3)CN(C(=O)c3ccccc3)CCO2)CC1`: the result was inactive.

In the case of `CC(C)c1cccc(C(C)C)c1NC(=O)NS(=O)(=O)c1cc(C(C)(C)O)co1`, the compound was classed as inactive.

For `O=C1c2c(O)cccc2Cc2cccc(O)c21`, the compound was called inactive.

As for `CC(N)=O`, the result was inactive.

For `CC(C)(C)c1ccccc1`, the compound was called inactive.

Regarding `Cc1ccc(C(C)(C)C)c(O)c1`, the compound was called inactive.

For the compound `c1ccc2occc2c1`, the compound was called inactive.

`COC(=O)CCC(=O)OC`: the compound was called inactive.

Take `CC(=O)CC(c1ccccc1)c1c(O)c2ccccc2oc1=O` (centres undefined): the compound was classed as inactive.

Take `CCc1cc(C2=C(C(=O)O)N(c3ccccc3C(F)(F)F)S(=O)(=O)c3ccccc32)cc2c1OCO2`: the AC50 is 72.2 µM (active).

Turning to `CCCCc1nc2cccnc2n1Cc1ccc(-c2ccccc2-c2nnn[nH]2)cc1`, the AC50 was 26.6 µM (active).

For the compound `CCCCC(CC)CO` (centres undefined), the call was inactive.

In the case of `CC1=C(C)S(=O)(=O)CCS1(=O)=O`, the AC50 is 92.6 µM (active).

As to `CCCCC(CC)COP(=O)(OCC(CC)CCCC)OCC(CC)CCCC` (centres undefined), the result was inactive.

Take `CC(COCC(C)OC(=O)c1ccccc1)OC(=O)c1ccccc1` (centres undefined): the compound was classed as inactive.

Consider `CC1(C)C(=O)NC(=O)N1CO`, for which the compound was called inactive.

With `CCCCCCC(CCCCCCCCCCC(=O)OCC(COC(C)=O)OC(C)=O)OC(C)=O` (centres undefined), the result was inactive.

Consider `O=Cc1ccccc1C=O`, for which the compound was called inactive.

Read-out in the next experiment: Glutathione S-Transferase (GSTA2), GSTA2 (gene 2939)
In words: LTEA_HepaRG_GSTA2: Life Technologies and Expression Analysis (LTEA) Assay for Glutathione S-Transferase (GSTA2) using HepaRG (AID 2283497). As to conditions: mRNA level, 48 h; actives raise or lower the signal. The method in brief: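 Differentiated human HepaRG cells were exposed in duplicate for 48 h in serum-free induction medium, 8 points from 100 uM top in half-log steps, 0.5% DMSO. GSTA2 mRNA was measured by TaqMan qRT-PCR, normalized to ACTB, GAPDH and POLR2A; bidirectional fit versus DMSO.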
Take `CC(C)OC(=O)C(C)(C)Oc1ccc(C(=O)c2ccc(Cl)cc2)cc1`: the outcome was inactive.

`CCCC[C@H]1CN(CC2CCOCC2)C(=O)OC12CCN(C1(C)CCN(C(=O)c3c(C)ncnc3C)CC1)CC2`: the result was inactive.

In the case of `CCCCCCCCCCCCCCOS(=O)(=O)O`, the call was inactive.

`OCC(CO)n1cnc(-c2ccc(F)cc2)c1-c1ccnc(Oc2ccccc2)n1`: the call was inactive.

Take `CC(C)(O)c1ccc(CNC(=O)c2cccnc2Oc2ccc(F)cc2)cc1`: the compound was classed as inactive.

`Cc1cc(SC2=C(O)C[C@@](CCc3ccc(N)cc3)(C(C)C)OC2=O)c(C(C)(C)C)cc1CO`: the call was inactive.

Turning to `N[C@@H](Cc1c[nH]c2ccccc12)C(=O)O`, the outcome was inactive.

Consider `CC(C)c1cccc(C(C)C)c1`, for which the compound was classed as inactive.

`CC(=O)S[C@H](C(=O)N[C@H]1Cc2ccccc2[C@H]2CCC[C@@H](C(=O)O)N2C1=O)C(C)C`: the call was inactive.

Consider `COc1ccc(C(=O)Nc2nc3ccccc3c(NCc3ccccc3)c2C#N)cc1`, for which the AC50 is 20.5 µM (active).

As to `O=C(Oc1ccccc1)c1cccc(C(=O)Oc2ccccc2)c1`, the result was inactive.

Regarding `CN(C)C(=O)NC1(c2ccccc2)CCN(CC[C@@]2(c3ccc(F)c(F)c3)CN(C(=O)c3ccccc3)CCO2)CC1`, the compound was classed as inactive.

On to `CC(C)c1cccc(C(C)C)c1NC(=O)NS(=O)(=O)c1cc(C(C)(C)O)co1`, for which the compound was called inactive.

On to `O=C1c2c(O)cccc2Cc2cccc(O)c21`, for which the compound was classed as inactive.

In the case of `O=[Si]=O`, the compound was classed as inactive.

For the compound `CC(N)=O`, the call was inactive.

`CC(C)(C)c1ccccc1`: the result was inactive.

Regarding `Cc1ccc(C(C)(C)C)c(O)c1`, the compound was classed as inactive.

`c1ccc2occc2c1`: the compound was classed as inactive.

For `COC(=O)CCC(=O)OC`, the compound was called inactive.

For the compound `CC(=O)CC(c1ccccc1)c1c(O)c2ccccc2oc1=O` (centres undefined), the compound was classed as inactive.

`CCc1cc(C2=C(C(=O)O)N(c3ccccc3C(F)(F)F)S(=O)(=O)c3ccccc32)cc2c1OCO2`: the AC50 is 78.8 µM (active).

On to `CCCCc1nc2cccnc2n1Cc1ccc(-c2ccccc2-c2nnn[nH]2)cc1`, for which the result was inactive.

As for `CCCCC(CC)CO` (centres undefined), the result was inactive.

Consider `CC1=C(C)S(=O)(=O)CCS1(=O)=O`, for which the AC50 was 90.3 µM (active).

In the case of `CCCCC(CC)COP(=O)(OCC(CC)CCCC)OCC(CC)CCCC` (centres undefined), the call was inactive.

For `CC(COCC(C)OC(=O)c1ccccc1)OC(=O)c1ccccc1` (centres undefined), the compound was classed as inactive.

Consider `CC1(C)C(=O)NC(=O)N1CO`, for which the compound was called inactive.

On to `CCCCCCC(CCCCCCCCCCC(=O)OCC(COC(C)=O)OC(C)=O)OC(C)=O` (centres undefined), for which the compound was classed as inactive.

`O=Cc1ccccc1C=O`: the call was inactive.

Read-out in a further experiment: Glutamate-cysteine ligase catalytic (GCLC), GCLC (gene 2729)
In words: LTEA_HepaRG_GCLC: Life Technologies and Expression Analysis (LTEA) Assay for Glutamate-cysteine ligase catalytic (GCLC) using HepaRG (AID 2283498). As to conditions: mRNA level, 48 h; actives raise or lower the signal. The method in brief: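 Differentiated HepaRG cells exposed 48 h in serum-free induction medium, eight-point half-log series topping at 100 uM in 0.5% DMSO, duplicates. GCLC mRNA by qRT-PCR normalized to ACTB, GAPDH and POLR2A, fitted bidirectionally versus DMSO.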
On to `CC(C)OC(=O)C(C)(C)Oc1ccc(C(=O)c2ccc(Cl)cc2)cc1`, for which the outcome was inactive.

Consider `CCCC[C@H]1CN(CC2CCOCC2)C(=O)OC12CCN(C1(C)CCN(C(=O)c3c(C)ncnc3C)CC1)CC2`, for which the call was inactive.

Take `CCCCCCCCCCCCCCOS(=O)(=O)O`: the result was inactive.

For `OCC(CO)n1cnc(-c2ccc(F)cc2)c1-c1ccnc(Oc2ccccc2)n1`, the compound was called inactive.

Take `CC(C)(O)c1ccc(CNC(=O)c2cccnc2Oc2ccc(F)cc2)cc1`: the outcome was inactive.

As to `Cc1cc(SC2=C(O)C[C@@](CCc3ccc(N)cc3)(C(C)C)OC2=O)c(C(C)(C)C)cc1CO`, the compound was classed as inactive.

In the case of `N[C@@H](Cc1c[nH]c2ccccc12)C(=O)O`, the compound was called inactive.

With `CC(C)c1cccc(C(C)C)c1`, the compound was classed as inactive.

With `CC(=O)S[C@H](C(=O)N[C@H]1Cc2ccccc2[C@H]2CCC[C@@H](C(=O)O)N2C1=O)C(C)C`, the result was inactive.

For `COc1ccc(C(=O)Nc2nc3ccccc3c(NCc3ccccc3)c2C#N)cc1`, the outcome was inactive.

`O=C(Oc1ccccc1)c1cccc(C(=O)Oc2ccccc2)c1`: the compound was classed as inactive.

Consider `CN(C)C(=O)NC1(c2ccccc2)CCN(CC[C@@]2(c3ccc(F)c(F)c3)CN(C(=O)c3ccccc3)CCO2)CC1`, for which the call was inactive.

`CC(C)c1cccc(C(C)C)c1NC(=O)NS(=O)(=O)c1cc(C(C)(C)O)co1`: the compound was called inactive.

Turning to `O=C1c2c(O)cccc2Cc2cccc(O)c21`, the call was inactive.

Turning to `O=[Si]=O`, the outcome was inactive.

Turning to `CC(N)=O`, the result was inactive.

Take `CC(C)(C)c1ccccc1`: the compound was called inactive.

`Cc1ccc(C(C)(C)C)c(O)c1`: the outcome was inactive.

Take `c1ccc2occc2c1`: the outcome was inactive.

For the compound `COC(=O)CCC(=O)OC`, the outcome was inactive.

As for `CC(=O)CC(c1ccccc1)c1c(O)c2ccccc2oc1=O` (centres undefined), the result was inactive.

As to `CCc1cc(C2=C(C(=O)O)N(c3ccccc3C(F)(F)F)S(=O)(=O)c3ccccc32)cc2c1OCO2`, the result was inactive.

Consider `CCCCc1nc2cccnc2n1Cc1ccc(-c2ccccc2-c2nnn[nH]2)cc1`, for which the call was inactive.

On to `CCCCC(CC)CO` (centres undefined), for which the compound was classed as inactive.

Turning to `CC1=C(C)S(=O)(=O)CCS1(=O)=O`, the AC50 is 70.6 µM (active).

Take `CCCCC(CC)COP(=O)(OCC(CC)CCCC)OCC(CC)CCCC` (centres undefined): the call was inactive.

`CC(COCC(C)OC(=O)c1ccccc1)OC(=O)c1ccccc1` (centres undefined): the compound was classed as inactive.

For the compound `CC1(C)C(=O)NC(=O)N1CO`, the compound was called inactive.

Take `CCCCCCC(CCCCCCCCCCC(=O)OCC(COC(C)=O)OC(C)=O)OC(C)=O` (centres undefined): the outcome was inactive.

In the case of `O=Cc1ccccc1C=O`, the compound was called inactive.
